Sampled rows, rich in hits. Any-hit rate of the full collection: about 19%.
ELG1 DNA repair: inhibitors of ELG1-dependent DNA repair in HEK293T cells. HEK293T ELG1-luciferase reporter, luminescence, 16 h; DNA damage induced by 5-fluorouridine. Potency, µM (top dose mostly 46.1 µM), most hits filed as inhibitors. hit rate 2.3% among 330,000. AID 504467; also: nearly all actives have a fitted effect of over 55% in size
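DMSO vehicle served as the neutral condition. Each well held 2,000 cells given 5-fluorouridine plus compound; after 16 hr at 37 °C/5% CO2, ONE-Glo was added and luciferase measured 30 min later.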
IL-1B inflam inh: inflammasome signaling inhibition, IL-1 beta readout | AID 743279 | hit rate 4.7% among 360,000 | activity change, % at 57.5 µM | THP-1 LPS/ATP IL-1B secretion, AlphaLISA, 16 h; stronger effect = lower value; in the data active = activity change below about -50%; inconclusive = mostly about -30% to -49%
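THP-1 cells pretreated 1 hr with compounds (up to 57.5 uM final), then stimulated with LPS (250 ng/mL final) plus ATP (1.25 mM final); secreted IL-1B measured by AlphaLISA after 16 hr, decreased signal indicating inhibition.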
HT1080 IDH1KD tx: kills HT-1080 cells with IDH1 knockdown. Potency, µM (highest dose often 46.1 µM), actives largely listed as cytotoxic. HT-1080 IDH1 knockdown viability, ATP luminescence, 48 h. hit rate 2% among 360,000. AID 686971
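Viability of IDH1-knockdown HT-1080 fibrosarcoma cells was assessed by CellTiter-Glo after 48 h at 37 °C with titrated compound; concentration-effect curves were classified by fit quality and response size.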
DT40 TDP1 CPT: DT40-hTDP1 cell growth loss with CPT; chicken DT40 Tdp1-/-;hTDP1 cells + 20 nM CPT, ATP luminescence, 48 h; Potency, µM (doses to about 46.2 µM), actives largely listed as inhibitors; hit rate 12% among 420,000; AID 686979; also: nearly all actives have a fitted effect of over 55% in size
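Chicken DT40 Tdp1-/- cells stably complemented with human TDP1 were seeded at 400 cells/well in medium containing 20 nM camptothecin, exposed to pin-transferred compounds, and grown at 37 °C for at least 48 hr. Viability was read as ATP luminescence.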
HT1080-NT tox: kills 2HG-producing HT-1080-NT fibrosarcoma cells; HT-1080-NT fibrosarcoma viability, CellTiter-Glo ATP luminescence, 48 h; AID 686970; hit rate 1.6% among 360,000; Potency, µM (doses to about 46.1 µM), usual class: cytotoxic;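 also: NT is the 2HG producing partner of a matched IDH1 knockdown line; nearly all actives have a fitted effect of over 55% in size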
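Luminescent CellTiter-Glo readout after 48 hours of compound exposure at 37 degrees C defined viability of HT-1080-NT cells. Activity was normalized to DMSO wells and cell-free media wells; concentration-response curves were fitted and assigned curve classes.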
TDP1 cell noCPT: qHTS for Inhibitors of human tyrosyl-DNA phosphodiesterase 1 (TDP1): qHTS in cells in absence of CPT; DT40 Tdp1-/- hTDP1 cells, no CPT, ATP luminescence, 48 h; AID 686978, 2013; hit rate 15% among 420,000; Potency, µM (highest dose often 46.2 µM), usual class: inhibitors; also: nearly all actives have a fitted effect of over 55% in size
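Stably hTDP1-transfected Tdp1-null chicken DT40 cells were treated with library compounds minus camptothecin and grown for at least 48 hr at 37 °C, after which cellular ATP was quantified by luminescence.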
Large screens that a line does not name were inactive. Unless noted, calls follow the shape of the dose curve; as a rule, active = well fitted curve in the direction sought with a large enough effect; inconclusive = small, poorly fitted or top-dose-only effect, or another doubt; inactive = no such curve, though single readings can be large; an effect the other way counts as inactive or inconclusive.

Cc1nc2sc(C(c3ccco3)N3CCC(Cc4ccccc4)CC3)c(O)n2n1 (stereo not drawn)	TDP1 cell noCPT inconclusive
COC(=O)c1ccc(C23CC4(C2)[C@H](CN(Cc2ccc(C(F)(F)F)cc2)[C@@H]4c2ccccc2)C3c2ccccc2)cc1 (stereo partly drawn)	DT40 TDP1 CPT 7.3µM, TDP1 cell noCPT 4.1µM
CCN(c1ccccc1)S(=O)(=O)c1ccc(C(=O)Nc2nnc(C3CC3)o2)cc1	ELG1 DNA repair 10µM, HT1080 IDH1KD tx inconclusive, DT40 TDP1 CPT 21µM, HT1080-NT tox inconclusive, TDP1 cell noCPT 18µM
O=S(=O)(c1ccccc1)c1nc(-c2ccc(F)cc2)oc1N1CCCCCC1	DT40 TDP1 CPT 18µM, TDP1 cell noCPT 15µM (no result: ELG1 DNA repair, IL-1B inflam inh, HT1080 IDH1KD tx, HT1080-NT tox)
Cc1nn(-c2ccccc2)c(Cl)c1/C=C1\SC(=S)N(C)C1=O	DT40 TDP1 CPT inconclusive, TDP1 cell noCPT inconclusive
NC(=O)N/N=C/c1ccccc1OC(=O)c1cc2ccccc2oc1=O	ELG1 DNA repair inconclusive
Cc1cc(Br)cn2c(CC(C)(C)C)c(-c3cccc(Cl)c3)nc12	TDP1 cell noCPT inconclusive (no result: ELG1 DNA repair)
O=C(OCc1cn([C@H]2CN(C(=O)c3cccs3)[C@@H](c3ccc(Cl)cc3)C[C@@H]2O)nn1)c1ccccc1	HT1080 IDH1KD tx inconclusive, DT40 TDP1 CPT 23.1µM, TDP1 cell noCPT inconclusive (no result: ELG1 DNA repair)
Cc1ccc(N(CC(=O)Nc2ccc(OC(F)(F)F)cc2)S(=O)(=O)c2c(C)noc2C)cc1	DT40 TDP1 CPT 21µM, TDP1 cell noCPT 18µM (no result: ELG1 DNA repair, IL-1B inflam inh, HT1080 IDH1KD tx, HT1080-NT tox)
COc1cc(OC)cc(N(C(=O)c2ccco2)C(C(=O)NC2CCCC2)c2ccc(N(C)C)cc2)c1 (stereo not drawn)	ELG1 DNA repair inconclusive, DT40 TDP1 CPT inconclusive, TDP1 cell noCPT inconclusive
CC[C@H]1OC(=O)[C@H](C)[C@@H](O[C@H]2C[C@@](C)(OC)[C@@H](O)[C@H](C)O2)[C@H](C)[C@@H](O[C@@H]2O[C@H](C)C[C@H](N(C)C)[C@H]2O)[C@](C)(OC)C[C@@H](C)C(=O)[C@H](C)[C@@H](O)[C@]1(C)O	none (no result: ELG1 DNA repair)
CC(C)N(C(=O)[C@H]1C[C@H](CC(=O)NCCCN(C)C)C(=O)N2CCc3c([nH]c4ccc(Cl)cc34)[C@]12C)C(C)C	ELG1 DNA repair inconclusive, HT1080 IDH1KD tx inconclusive, DT40 TDP1 CPT inconclusive, TDP1 cell noCPT 15µM
CC(C)(C)c1ccc(C(=O)N2CCC2(C)C(=O)NCCC#N)cc1 (stereo not drawn)	IL-1B inflam inh inconclusive, DT40 TDP1 CPT inconclusive, TDP1 cell noCPT inconclusive (no result: ELG1 DNA repair)
Cc1ccc(C(=O)Nc2cccc(-c3ccc(N4CCOCC4)nn3)c2)cc1C	ELG1 DNA repair inconclusive, DT40 TDP1 CPT inconclusive, TDP1 cell noCPT inconclusive
COc1ccc(Cc2c(-c3cccc(Br)c3)nc3c(C)cc(Br)cn23)c(C)c1	DT40 TDP1 CPT inconclusive, TDP1 cell noCPT inconclusive (no result: ELG1 DNA repair)
O=C1CC(C(=O)O)S/C(=N\N=C\c2ccc(Br)cc2)N1 (stereo not drawn)	none
C=CCOC1=CS(=O)(=O)N(Cc2ccc(Br)cc2)c2ccc(Br)cc21	DT40 TDP1 CPT 16µM, TDP1 cell noCPT inconclusive
Brc1c(OCCOCCn2cncn2)ccc2ccccc12	ELG1 DNA repair inconclusive, DT40 TDP1 CPT inconclusive, TDP1 cell noCPT 25.9µM
CC1=NN(c2ccccc2)C(=O)C1C=Nc1ccccc1O (stereo not drawn)	ELG1 DNA repair inconclusive, HT1080 IDH1KD tx inconclusive, DT40 TDP1 CPT inconclusive, HT1080-NT tox inconclusive, TDP1 cell noCPT 18µM
COc1ccc(C2=NS(=O)(=O)N(C)C(C(=O)NCc3cccs3)=C2)cc1OC	ELG1 DNA repair inconclusive, DT40 TDP1 CPT 15µM, TDP1 cell noCPT inconclusive
